Assay [1] addresses Lysosomal acid glucosylceramidase (Homo sapiens) (UniProt P04062). The assay is described as follows: Glucocerebrosidase-p2 (AID 348; in the data active = potency below about 10 µM; also: potency is read from the fitted curve at half-maximal effect). The settings on record: purified GBA, blue fluorogenic substrate, 40 min. The method, boiled down: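 Normal human glucocerebrosidase (0.2 nM) with blue fluorogenic substrate (80 uM final) in citrate/phosphate pH 5.9 with 10mM sodium taurocholate, 0.01% tween-20; 40 min RT, NaOH/glycine stop; fluorescence Ex 365/Em 440; AC50 from a titration from 0.6 nM upwards.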

Assay [2] can be described thus: AP1 Signaling Pathway (AID 357). Also: % is scaled to controls: 0 for no effect and ±100 for the full control effect. The settings on record: ME-180 AP-1-bla reporter, EGF-induced, beta-lactamase ratio, 5 h; at 7.69 µM (top of the series) unless noted. The gist of the method: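 Cells are seeded overnight, exposed to compound titrations and an EC50 level of EGF for 5 hours at 37 °C, then loaded with CCF4 dye for 2.5 hours. Beta-lactamase activity under the AP-1 element is read as a blue/green ratio.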

The target in assay [3] is Cytochrome P450 1A2 (Homo sapiens) (UniProt P05177). The assay is described as follows: p450-cyp1a2 (AID 410; calls by dose curve; also: potency is read from the fitted curve at half-maximal effect;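 as to activity change, negative = inhibition: -100% = full effect of reference inhibitor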). The gist of the method:
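20nM CYP1A2, 100uM Luciferin-ME (=Km), 100mM KPO4; cpd 10 min RT; +NADPH regen, 60 min RT; stop/detect 20 min; luminescence. Normalized to furafylline 57 uM = full inhibition.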

The nature of assay [4]: Stat Signaling Pathway (AID 446).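 Also: ME-180 cervical cancer cells given 40 pM IL-6 alongside compound; SIE-controlled beta-lactamase reporter measured as 460/530 nm FRET emission ratio; % is scaled to controls: 0 for no effect and ±100 for the full control effect.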 The settings on record: ME-180 (cervical carcinoma) SIE beta-lactamase reporter, IL-6 stimulated, 5 h; at 7.69 µM (top of the series) unless noted. The gist of the method:
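Emission at 460 and 530 nm (excitation 405 nm) reports SIE-controlled beta-lactamase in ME-180 cells. Cells received compound with 40 pM IL-6 for 5 hrs at 37 C; data scaled between 300 pM IL-6 and 125 nM JAK-inhibitor controls.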

The target in assay [5] is Glucocorticoid receptor (Homo sapiens) (UniProt P04150). As to the kind of experiment: GR-GFP Redistribution (AID 450;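 active = compounds whose dose series gives a full or clear partial fitted curve of increased nuclear translocation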; also: potency is read from the fitted curve at half-maximal effect). The settings on record: U2OS GR-GFP nuclear translocation, laser cytometry, 2 h.
Chain of Glucocorticoid receptor (Homo sapiens) (P04150 whole entry, looked up, the tested form may be a part): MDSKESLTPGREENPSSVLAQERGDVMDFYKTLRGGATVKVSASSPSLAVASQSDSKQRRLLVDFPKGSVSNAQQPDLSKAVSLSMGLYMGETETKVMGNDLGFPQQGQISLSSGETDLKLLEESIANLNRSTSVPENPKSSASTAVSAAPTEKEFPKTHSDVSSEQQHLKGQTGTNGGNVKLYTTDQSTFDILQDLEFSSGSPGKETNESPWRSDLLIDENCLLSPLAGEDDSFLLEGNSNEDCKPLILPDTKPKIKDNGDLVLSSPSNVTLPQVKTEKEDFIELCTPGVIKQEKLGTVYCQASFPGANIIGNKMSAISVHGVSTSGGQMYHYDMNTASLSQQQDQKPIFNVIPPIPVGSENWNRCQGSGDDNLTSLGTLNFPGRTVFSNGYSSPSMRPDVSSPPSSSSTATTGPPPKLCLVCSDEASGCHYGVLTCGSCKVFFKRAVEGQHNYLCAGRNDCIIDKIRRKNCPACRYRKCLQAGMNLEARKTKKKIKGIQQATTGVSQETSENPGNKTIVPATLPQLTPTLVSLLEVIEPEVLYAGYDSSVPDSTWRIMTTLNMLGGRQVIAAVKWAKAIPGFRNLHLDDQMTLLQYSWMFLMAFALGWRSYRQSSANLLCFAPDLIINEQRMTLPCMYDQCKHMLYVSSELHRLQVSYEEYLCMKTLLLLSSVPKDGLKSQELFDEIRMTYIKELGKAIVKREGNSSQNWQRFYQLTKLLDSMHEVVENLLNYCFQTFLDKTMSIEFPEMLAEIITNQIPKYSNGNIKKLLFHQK
For assay [6] the target is unchanged. As to the kind of experiment: GR-EFC Redistribution (AID 451; calls by dose curve; also: potency is read from the fitted curve at half-maximal effect). The settings on record: CHO-K1 GR-EFC translocation, beta-gal luminescence, 2 h. The method, boiled down: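 Translocation of GR-ED fusion to nuclear EA restores b-gal, read by luminescence after 1 h room-temperature detection. Engineered CHO-K1 biosensor cells, 1,000/well, exposed 2 h at 37 C to titrations up to 46 uM final.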

Assay [7] has as its target Mitogen-activated protein kinase 10 (Mus musculus) (UniProt Q61831). As to the kind of experiment: JNK3 AlphaScreen Assay (AID 530).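 Also: kinase came from lysate of stimulated human HepG2 cells; signal reports phosphorylation of biotinylated GST-cJun 1-79 at Ser73 with 10 µM ATP; % is scaled to controls: 0 for no effect and ±100 for the full control effect.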 The gist of the method: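 Kinase buffer: 20 mM Tris-HCl pH 7.6, 10 mM MgCl2, 1 mM DTT, 0.1 mM Na3VO4, 0.01% Tween-20; ATP 10 uM. Substrate biotin-GST-cJun(1-79), enzyme from activated HepG2 lysates. Detection by Ser73 phospho-antibody AlphaScreen.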

Assay [8] has as its target 3',5'-cyclic-AMP phosphodiesterase 4B (Homo sapiens) (UniProt Q07343). The assay is described as follows: qHTS Assay for Inhibitors of PDE-IV (AID 607; active = well fitted activation curve with a large enough effect in the main read-out, with a control signal flat, not every such curve was filed as active; also: % of control where 0% means no effect). The gist of the method: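 The readout is membrane depolarisation from a cAMP-sensing CNG channel, detected with a potential dye at ex 535/em 590. Cells were HEK293-derived (endogenous PDE-IV) at 1000 cells/well, titrated up to 22.9 uM final.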
(In qHTS, concentration-response curves come from the screen itself.)

A short description of assay [9]: qHTS Assay for Lipid Storage Modulators (AID 1519; calls by dose curve). Conditions: Drosophila S3 cells, BODIPY lipid droplet/cell ratio, laser cytometry, cells loaded with oleic acid; for activity change, negative = inhibition: at 57.5 µM (top of the series). The method, boiled down:
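Cells seeded at 5,000 per well were treated with compounds over a concentration series and loaded with oleic acid (400 uM, as added). Lipid droplet fluorescence (488 nm excitation, 500-530 nm channel) was read by laser-scanning cytometry and normalized to 20 uM Triacsin C.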

The target in assay [10] is Dual specificity protein kinase CLK4 (Homo sapiens) (UniProt Q9HAZ1). As to the kind of experiment: qHTS Assay for Inhibitors of CDC-like Kinase 4 (Kinase-Glo Assay) (AID 1770; active = well fitted curve in the direction sought with a large enough effect; an effect the other way counts as inactive or inconclusive; also: % is scaled to controls: 0 for no effect and ±100 for the full control effect; nearly all actives have a fitted effect of over 65% in size). The gist of the method:
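Inhibition was judged from remaining ATP, measured by Ultra-Glo luciferase bioluminescence after Clk4 (25 nM) had acted on RS peptide at 1 uM ATP for 4.5 hours, room temperature.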

The target is the same in assay [11]. As to the kind of experiment: qHTS Assay for Inhibitors of CDC-like Kinase 4 (ADP-Glo Assay) (AID 1771; active = well fitted curve in the direction sought with a large enough effect; an effect the other way counts as inactive or inconclusive; also: nearly all actives have a fitted effect of over 70% in size; also: potency is read from the fitted curve at half-maximal effect). The gist of the method: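 25 nM Clk4, 100 uM RS peptide, 1 uM ATP (final); 2 mM MgCl2, 0.5 mM EGTA, 2.5 mM DTT, 0.01% Triton X-100; 1 hr RT. ADP-Glo readout: ATP depletion 45 min, conversion/luciferase 30 min, luminescence.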
For assay [12] the target is unchanged. As to the kind of experiment: qHTS Assay for Inhibitors of CDC-like Kinase 4 (ADP-FP Assay) (AID 1795; active = well fitted curve in the direction sought with a large enough effect; an effect the other way counts as inactive or inconclusive;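 also: recombinant human CLK4 phosphorylating RS repeat peptide at 1 µM ATP; % is scaled to controls: 0 for no effect and ±100 for the full control effect; nearly all actives have a fitted effect of over 60% in size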). The method, boiled down: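 Inhibition of ADP formation by 6.25 nM Clk4 is measured using 1 uM ATP and 100 uM RS repeat peptide over one hour. Produced ADP displaces a fluorescent tracer from antibody, lowering polarization.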
The target of assay [13] is Ubiquitin carboxyl-terminal hydrolase 1 (Homo sapiens) (UniProt O94782). The assay is described as follows: Inhibitors of USP1/UAF1: Pilot qHTS (AID 504865; active = well fitted curve in the direction sought with a large enough effect; an effect the other way counts as inactive or inconclusive;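 also: rhodamine fluorescence freed from ubiquitin-rhodamine substrate followed over time; top concentration of the series differs between compounds; % is scaled to controls: 0 for no effect and ±100 for the full control effect; nearly all actives have a fitted effect of over 35% in size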). The gist of the method:
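Kinetic fluorescence assay: 1nM USP1/UAF1, 15 min compound preincubation, then 150nM Ub-Rho; 480/540 nm.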

The nature of assay [14]: NFAT Signaling Pathway (AID 444).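 Also: carbachol stimulus at about its EC50 of 1 µM final; % is scaled to controls: 0 for no effect and ±100 for the full control effect.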 The settings on record: Jurkat NFAT-bla M1, carbachol, beta-lactamase ratio, 5 h; at 7.69 µM (top of the series) unless noted. The gist of the method: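 Read-out: CCF4 FRET ratio (460 nm/530 nm) after 1 h RT dye loading, used for %activity and AC50 from titration series. Cells: Jurkat NFAT-β-lactamase/M1 line, treated with compound plus 1 uM carbachol for 5 h, 37 °C.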

The target in assay [15] is Cytochrome P450 3A4 (Homo sapiens) (UniProt P08684). As to the kind of experiment: qHTS Assay for Activators of Cytochrome P450 3A4 (AID 885; active = well fitted curve in the direction sought with a large enough effect; an effect the other way counts as inactive or inconclusive; also: nearly all actives have a fitted effect of over 65% in size). The gist of the method: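 Activators are scored by enhanced luminescence from CYP3A4 conversion of luciferin-PPXE (25uM, equal to KM) to luciferin, after 60 min at RT with an NADPH-regenerating system.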
Chain of Cytochrome P450 3A4 (Homo sapiens) (P08684 whole entry, looked up): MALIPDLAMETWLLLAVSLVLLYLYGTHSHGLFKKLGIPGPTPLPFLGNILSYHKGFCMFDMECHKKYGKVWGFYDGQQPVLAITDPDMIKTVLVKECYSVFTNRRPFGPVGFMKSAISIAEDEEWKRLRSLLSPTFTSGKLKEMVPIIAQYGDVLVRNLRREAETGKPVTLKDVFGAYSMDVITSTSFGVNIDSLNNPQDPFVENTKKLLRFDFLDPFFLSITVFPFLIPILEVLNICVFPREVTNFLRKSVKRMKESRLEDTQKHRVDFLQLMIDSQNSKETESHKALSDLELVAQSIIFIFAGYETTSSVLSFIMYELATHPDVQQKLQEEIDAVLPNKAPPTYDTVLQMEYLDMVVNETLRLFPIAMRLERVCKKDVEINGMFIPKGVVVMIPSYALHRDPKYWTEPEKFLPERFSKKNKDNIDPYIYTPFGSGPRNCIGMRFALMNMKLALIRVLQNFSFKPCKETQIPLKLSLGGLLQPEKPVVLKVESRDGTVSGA
[16] abbreviates: measured here: cell count channel max response.
Where [17] appears, read: measured here: lipid channel max response.

Records with an inconclusive call do not appear. The source made the active and inactive calls. Unless noted, calls follow the shape of the dose curve; as a rule, active = well fitted curve in either direction with a large enough effect (not every such curve was filed as active); inconclusive = small, poorly fitted or top-dose-only effect, or another doubt; inactive = flat fitted curve, though single readings scatter.

Chain of Ubiquitin carboxyl-terminal hydrolase 1 (Homo sapiens) (O94782 whole entry, looked up): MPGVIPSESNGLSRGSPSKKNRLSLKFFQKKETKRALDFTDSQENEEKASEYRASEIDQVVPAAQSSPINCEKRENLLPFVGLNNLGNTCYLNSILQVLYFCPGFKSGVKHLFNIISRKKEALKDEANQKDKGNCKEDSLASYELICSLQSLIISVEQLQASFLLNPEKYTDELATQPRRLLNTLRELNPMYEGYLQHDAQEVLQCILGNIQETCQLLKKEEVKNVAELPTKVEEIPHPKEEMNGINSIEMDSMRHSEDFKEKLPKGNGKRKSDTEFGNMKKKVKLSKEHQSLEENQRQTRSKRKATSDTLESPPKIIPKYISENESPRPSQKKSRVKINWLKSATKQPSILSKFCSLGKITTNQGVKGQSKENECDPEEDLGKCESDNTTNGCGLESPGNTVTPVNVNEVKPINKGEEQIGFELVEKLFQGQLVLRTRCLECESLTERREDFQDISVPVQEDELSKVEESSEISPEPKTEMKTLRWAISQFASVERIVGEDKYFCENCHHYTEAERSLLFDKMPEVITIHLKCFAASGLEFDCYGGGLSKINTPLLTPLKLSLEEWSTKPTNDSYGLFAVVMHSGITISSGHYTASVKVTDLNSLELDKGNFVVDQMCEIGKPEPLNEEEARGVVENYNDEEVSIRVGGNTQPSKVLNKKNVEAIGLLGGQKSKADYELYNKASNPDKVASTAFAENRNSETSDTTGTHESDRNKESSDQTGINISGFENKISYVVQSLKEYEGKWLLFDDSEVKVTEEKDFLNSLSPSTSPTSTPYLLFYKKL
Chain of Dual specificity protein kinase CLK4 (Homo sapiens) (Q9HAZ1 whole entry, looked up): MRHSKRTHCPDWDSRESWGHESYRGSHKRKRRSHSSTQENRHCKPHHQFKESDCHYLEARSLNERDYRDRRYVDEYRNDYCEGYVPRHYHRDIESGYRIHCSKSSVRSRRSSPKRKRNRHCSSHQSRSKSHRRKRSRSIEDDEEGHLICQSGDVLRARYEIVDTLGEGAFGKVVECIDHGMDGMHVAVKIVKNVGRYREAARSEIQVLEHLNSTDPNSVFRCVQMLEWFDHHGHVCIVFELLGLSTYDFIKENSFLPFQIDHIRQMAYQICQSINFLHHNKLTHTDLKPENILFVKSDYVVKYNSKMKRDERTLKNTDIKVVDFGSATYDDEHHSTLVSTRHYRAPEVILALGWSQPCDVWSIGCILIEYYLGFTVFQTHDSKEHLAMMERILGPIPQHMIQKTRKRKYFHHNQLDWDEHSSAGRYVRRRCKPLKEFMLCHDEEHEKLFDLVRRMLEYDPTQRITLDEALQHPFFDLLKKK
Chain of 3',5'-cyclic-AMP phosphodiesterase 4B (Homo sapiens) (Q07343 whole entry, looked up): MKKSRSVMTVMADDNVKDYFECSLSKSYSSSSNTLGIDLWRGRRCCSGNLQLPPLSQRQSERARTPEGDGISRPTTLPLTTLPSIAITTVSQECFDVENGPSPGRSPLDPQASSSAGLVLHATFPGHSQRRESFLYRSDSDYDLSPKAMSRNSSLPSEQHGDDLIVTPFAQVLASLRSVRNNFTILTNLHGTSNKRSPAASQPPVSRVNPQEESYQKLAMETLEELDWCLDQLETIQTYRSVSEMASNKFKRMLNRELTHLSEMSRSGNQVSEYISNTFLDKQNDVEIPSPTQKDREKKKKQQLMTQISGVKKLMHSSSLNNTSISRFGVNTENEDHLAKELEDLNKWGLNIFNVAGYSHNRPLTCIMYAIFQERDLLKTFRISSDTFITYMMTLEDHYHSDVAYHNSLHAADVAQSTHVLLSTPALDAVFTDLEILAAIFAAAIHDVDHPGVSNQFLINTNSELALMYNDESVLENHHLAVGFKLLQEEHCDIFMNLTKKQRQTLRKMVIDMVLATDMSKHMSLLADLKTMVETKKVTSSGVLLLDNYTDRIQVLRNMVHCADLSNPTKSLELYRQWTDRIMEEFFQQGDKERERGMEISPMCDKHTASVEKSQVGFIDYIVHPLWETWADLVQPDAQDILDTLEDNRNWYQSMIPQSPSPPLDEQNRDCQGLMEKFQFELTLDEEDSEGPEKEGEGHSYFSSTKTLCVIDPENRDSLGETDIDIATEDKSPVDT
Chain of Cytochrome P450 1A2 (Homo sapiens) (P05177 whole entry, looked up): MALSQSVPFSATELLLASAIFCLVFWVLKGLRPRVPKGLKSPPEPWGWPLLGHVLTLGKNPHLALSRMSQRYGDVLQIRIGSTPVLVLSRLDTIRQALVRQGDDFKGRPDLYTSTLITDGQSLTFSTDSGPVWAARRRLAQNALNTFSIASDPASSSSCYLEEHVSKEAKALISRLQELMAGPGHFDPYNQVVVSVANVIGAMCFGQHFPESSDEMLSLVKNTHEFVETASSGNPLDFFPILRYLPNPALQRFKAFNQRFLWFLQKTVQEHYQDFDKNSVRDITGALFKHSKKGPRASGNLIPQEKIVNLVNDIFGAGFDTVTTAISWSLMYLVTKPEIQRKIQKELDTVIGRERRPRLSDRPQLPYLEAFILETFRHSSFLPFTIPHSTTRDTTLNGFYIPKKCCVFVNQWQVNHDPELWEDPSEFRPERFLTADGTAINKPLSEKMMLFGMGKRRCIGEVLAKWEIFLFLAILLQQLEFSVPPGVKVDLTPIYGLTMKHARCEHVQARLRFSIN
Chain of Lysosomal acid glucosylceramidase (Homo sapiens) (P04062 whole entry, looked up): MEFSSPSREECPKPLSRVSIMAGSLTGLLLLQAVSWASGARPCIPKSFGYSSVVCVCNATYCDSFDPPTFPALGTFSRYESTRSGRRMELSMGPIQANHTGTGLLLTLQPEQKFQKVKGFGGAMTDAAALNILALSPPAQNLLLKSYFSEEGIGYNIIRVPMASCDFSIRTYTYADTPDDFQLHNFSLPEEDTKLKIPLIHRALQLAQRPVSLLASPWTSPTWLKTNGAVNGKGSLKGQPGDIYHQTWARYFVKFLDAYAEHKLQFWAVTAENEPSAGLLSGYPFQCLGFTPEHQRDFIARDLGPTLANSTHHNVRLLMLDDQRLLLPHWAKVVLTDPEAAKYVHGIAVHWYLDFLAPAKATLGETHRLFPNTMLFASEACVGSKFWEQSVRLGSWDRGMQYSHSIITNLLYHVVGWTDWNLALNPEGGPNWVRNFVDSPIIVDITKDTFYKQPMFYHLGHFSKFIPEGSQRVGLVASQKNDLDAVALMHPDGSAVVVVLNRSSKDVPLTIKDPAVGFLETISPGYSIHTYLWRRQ

Take `CN1CCN(c2ncc3ncc(=O)n(C[C@H]4CCCO4)c3n2)CC1`: the Potency was > 11.4 µM (inactive) in [1], 10 µM (active) in assay [3], > 9.22 µM (inactive) in assay [5] and > 46 µM (inactive) in assay [6]. Further, the values for the activity change, negative = inhibition in [2] and in assay [9] were -9.63% (inactive) and 6.86% (inactive), respectively. In assay [4], the activity, negative = inhibition was -20.2% (inactive). Further, the call in [7] was inactive. Also, the Potency result in [8], in assay [10], in assay [11], in assay [12] and in [13] was “inactive” in each case. For the same compound, the max response in assay [9] (setting [16]) turned out to be 7.9%; in [9] (setting [17]) it was 13.9%.
Regarding `Cc1noc(C)c1-c1cc(N2CCN(C)CC2)ncn1`, the Potency in assay [1] is > 11.4 µM (inactive); in [3] it was 10 µM (active); in [5] it was > 46 µM (inactive); in [6], > 46 µM (inactive). In addition, the activity change, negative = inhibition was 4.49% (inactive) in [2], -0.822% (inactive) in assay [14] and 3.89% (inactive) in [9]. For the same compound, the activity, negative = inhibition in assay [4] was 7.9% (inactive). For the same compound, the compound was called inactive in [7]. The Potency result in assay [8], in [10], in assay [11], in assay [12] and in assay [13] was “inactive” each time. In addition, the results for the max response in assay [9] (setting [16]) and in [9] (setting [17]) were 22.8% and 26.7%, respectively.
With `O=C(c1cnccn1)N1CCC[C@@]2(CCN(c3ncccn3)C2)C1`, the Potency in [1] is > 11.4 µM (inactive); in [6], > 46 µM (inactive). The activity change, negative = inhibition was -3.69% (inactive) in [2], 7.98% (inactive) in assay [14] and 5.72% (inactive) in assay [9]. The Potency entry in assay [3] and in assay [15] was “inactive” throughout. The activity, negative = inhibition in assay [4] is -3.83% (inactive). In addition, the call in [7] was inactive. Moreover, the max response in assay [9] (setting [16]) stood at 9.64%; in assay [9] (setting [17]) it was 19.5%.
Regarding `Cc1nc2cnc(OCc3ccccc3)nc2n(C)c1=O`, the Potency in [1] was > 11.4 µM (inactive); in assay [5] it was > 9.22 µM (inactive); in assay [6], > 46 µM (inactive). The activity change, negative = inhibition in assay [2] was -10% (inactive); in assay [14] it was -3.24% (inactive). Also, the activity, negative = inhibition in assay [4] is -5.11% (inactive). Also, the compound was called inactive in [7]. Also, the Potency result in [8], in assay [10], in assay [11], in assay [12] and in assay [13] was “inactive” each time.
For `CCN(CC)CCn1c(-c2ccccc2)nc2c(NC3CCCCC3)nc(C)nc21`, in assay [7], the result was inactive.
For the compound `Cc1nc(NC2CCCCC2)c2nc(-c3ccccc3)n(CCN3CCCC3)c2n1`, the result in assay [7] was inactive. The Potency result in assay [15] was “inactive”.
Take `O=C(Oc1ccccc1)N1CCC[C@@]2(CCN(c3ncccn3)C2)C1`: the Potency in assay [1] is > 11.4 µM (inactive); in assay [3], 12.6 µM (active); in assay [6] it was > 46 µM (inactive). The activity change, negative = inhibition was 2.93% (inactive) in assay [2], -0.482% (inactive) in [14] and 4.5% (inactive) in assay [9]. Besides, the outcome in assay [7] was inactive. The Potency result in assay [8] and in [15] was “inactive” in each case. The max response in assay [9] (setting [16]) worked out at 8.9%; in assay [9] (setting [17]), 17.1%.
As for `CCNc1ncc2nc(C)c(=O)n(Cc3ccc(F)cc3)c2n1`, the Potency in [1] was > 11.4 µM (inactive); in assay [3], 1.58 µM (active); in [5] it was > 9.22 µM (inactive); in assay [6] it was > 46 µM (inactive); in assay [11], 15.8 µM (active). Besides, the activity change, negative = inhibition was -0.98% (inactive) in assay [2], -0.858% (inactive) in assay [14] and 3.29% (inactive) in assay [9]. Further, the activity, negative = inhibition in assay [4] is -2.29% (inactive). For the same compound, the compound was classed as inactive in assay [7]. Also, the Potency entry in assay [8], in [15], in [12] and in assay [13] was “inactive” throughout. In addition, the max response in assay [9] (setting [16]) stood at 23.4%; in assay [9] (setting [17]), 24.2%.
